PubChem BioAssay (Tox21)
Results filed as inconclusive are left out. Calls of active or inactive are those of the source. Calls follow the shape of the dose curve; as a rule, active = well fitted cell-killing curve with a large enough effect in the repeat runs; inconclusive = weak or mixed curves, or effect the other way; inactive = flat fitted curve, though single readings scatter.
% is scaled to controls: 0 for no effect and ±100 for the full control effect.

Assay: qHTS RealTime-Glo MT Cell Viability Assay in HepG2 cells - 40 hour (AID 1224870); also: nearly all actives have a fitted effect of over 50% in size
Conditions: RealTime-Glo luminescence; series mostly up to 76.8 µM; activity change, negative = cytotoxic: at the top concentration
Excerpt: National Center for Advancing Translational Sciences [NCATS]
NIH Chemical Genomics Center [NCGC]
U.S. Environmental Protection Agency [EPA]
National Institutes of Environmental Health Sciences [NIEHS]
National Toxicology Program [NTP]
U.S. Food and Drug Administration [FDA]
Measure of cell viability is critical in the cell-base assay. Analysis of cell viability is necessary for the characterization of cell responses to cytotoxic drugs and environmental stress. A RealTime-Glo MT Cell Viability Assay to monitor cell viability in real time of continues cell culture during 40 hours of compound treatment was used to screen Tox21 10K library compounds in HepG2 cells. The RealTime-Glo MT Cell Viability Assay is a nonlytic, homogeneous, bioluminescent method to measure cell viability in real time using a simple, plate-based method. The assay involves adding NanoLuc luciferase and a cell-permeant prosubstrate to cells in culture. Viable cells reduce the proprietary prosubstrate to generate a substrate for NanoLuc luciferase. This substrate diffuses from cells into the surrounding culture medium, where it is rapidly used by the NanoLuc Enzyme to produce a luminescent signal. The signal correlates with the number of viable cells, making the assay well suited for cytotoxicity studies.
Tox21 Assay Protocol Summary:
The mixture of HepG2 cell suspension and reagents were dispensed at 600cells/6 ul/well in 1536-well tissue culture treated black solid bottom plates using a Multidrop dispenser. After the assay plates were incubated at a 37 C/5% CO2 incubator for 5 hours, 23 nL of compounds dissolved in DMSO, positive and negative controls was transferred to the assay plate by a pintool work station. The plates were incubated at 37 C for 40 hours. The luminescence intensity were measured at 0h, 8h, 16h, 24h, 32h and 40h time points using ViewLux plate reader during compound treatment.
With `CC/C=C\CC/C=C/CO` the “activity change, negative = cytotoxic” value was 5.91% (inactive). With `CCC(=O)OC(C)c1ccccc1` (stereo not given) the “activity change, negative = cytotoxic” value was 2.05% (inactive). In the case of `CN1CCC(=C2c3ccccc3CC(=O)c3sccc32)CC1`, the “activity change, negative = cytotoxic” value is reported as 0.913% [at 35.3 µM] (inactive). With `O=c1cc(CO)occ1O` the “activity change, negative = cytotoxic” value was 0.295% [at 35.3 µM] (inactive). In the case of `NS(=O)(=O)c1cc2c(cc1Cl)NC(C1CC3C=CC1C3)NS2(=O)=O` (stereo not given), the “activity change, negative = cytotoxic” value is reported as -2.1% [at 35.3 µM] (inactive). With `O=S(O)CO` the “activity change, negative = cytotoxic” value was -0.703% (inactive). In the case of `C[C@H]1C[C@@H](O)CC(C)(C)C1`, the “activity change, negative = cytotoxic” value is reported as -1.47% (inactive). For `CCc1cccc2c(CCO)c[nH]c12`, the “activity change, negative = cytotoxic” value was 4.82% [at 35.3 µM] (inactive). With `c1cnc(N2CCN(Cc3ccc4c(c3)OCO4)CC2)nc1` the “activity change, negative = cytotoxic” value was 0.161% [at 35.3 µM] (inactive). With `O=C(O)CN(CCOCCOCCN(CC(=O)O)CC(=O)O)CC(=O)O` the activity change, negative = cytotoxic was 0.968% [at 0.29 µM] (inactive). For `COC(C)(C)CCCC(C)CC=O` (stereo not given), the “activity change, negative = cytotoxic” value was 0.932% (inactive). For `N=C(N)c1ccc(OCCCOc2ccc(C(=N)N)cc2)cc1`, the “activity change, negative = cytotoxic” value was 1.3% [at 35.3 µM] (inactive). For `CCCc1cc(C(N)=S)ccn1`, the “activity change, negative = cytotoxic” value was 1.43% [at 35.3 µM] (inactive). With `CCS(=O)(=O)c1ccc(OC)c(C(=O)OC)c1` the “activity change, negative = cytotoxic” value was 1.49% [at 35.3 µM] (inactive). For `CCCCCCCCCCCCCC=O`, the activity change, negative = cytotoxic was -13.1% [at 6.97 µM] (inactive). For `CCCCOCCOCCOCc1cc2c(cc1CCC)OCO2`, the Potency was “inactive”. With `CC(C)OC(=O)c1ccccc1` the “activity change, negative = cytotoxic” value was 0.625% (inactive). With `O=C(CCCN1CCC(O)(c2cccc(C(F)(F)F)c2)CC1)c1ccc(F)cc1` the “activity change, negative = cytotoxic” value was -11.3% [at 35.3 µM] (inactive). With `N[C@H]1CN(c2c(F)cc3c(=O)c(C(=O)O)cn(C4C[C@H]4F)c3c2Cl)CC12CC2` (stereo not given in full) the “activity change, negative = cytotoxic” value was -2.88% [at 35.3 µM] (inactive). With `CC(NC(CCc1ccccc1)C(=O)O)C(=O)N1C(=O)N(C)CC1C(=O)O` (stereo not given) the “activity change, negative = cytotoxic” value was 4.66% [at 35.3 µM] (inactive). For `Cc1cc(O)cc2c1O[C@](C)(CCC[C@H](C)CCC[C@H](C)CCCC(C)C)CC2`, the “activity change, negative = cytotoxic” value was 4.5% [at 35.3 µM] (inactive). For `CCCCCCOC(=O)CCCCC(=O)OCCCCCC`, the “activity change, negative = cytotoxic” value was -6.02% (inactive). In the case of `CCCC(=O)O[C@]1(C(=O)CO)CC[C@H]2[C@@H]3CCC4=CC(=O)CC[C@]4(C)[C@H]3[C@@H](O)C[C@@]21C`, the “activity change, negative = cytotoxic” value is reported as 0.669% [at 35.3 µM] (inactive). With `CCn1ccnc1CC1COc2ccccc2O1` (stereo not given) the “activity change, negative = cytotoxic” value was -0.19% [at 35.3 µM] (inactive). For `CC/C=C\CCOC(C)=O`, the “activity change, negative = cytotoxic” value was 1.43% (inactive). With `Cc1[nH]c(=O)c(C#N)cc1-c1ccc2nccn2c1` the “activity change, negative = cytotoxic” value was 0.221% [at 35.3 µM] (inactive). In the case of `O=C(O)Cc1ccc(CCNS(=O)(=O)c2ccc(Cl)cc2)cc1`, the “activity change, negative = cytotoxic” value is reported as 3.41% [at 35.3 µM] (inactive). For `COC(=O)c1ccc(C)cc1C1=NC(C)(C(C)C)C(=O)N1` (stereo not given), the “activity change, negative = cytotoxic” value was 0.31% (inactive). For `COc1ccccc1OCC(O)CN1CCN(CC(=O)Nc2c(C)cccc2C)CC1` (stereo not given), the “activity change, negative = cytotoxic” value was -0.585% [at 35.3 µM] (inactive). For `N[C@@H](C(=O)N[C@@H]1C(=O)N2C(C(=O)O)=C(Cl)CS[C@H]12)c1ccccc1`, the activity change, negative = cytotoxic was 0.227% [at 6.97 µM] (inactive). With `CO[Si](CCCOCC1CO1)(OC)OC` (stereo not given) the Potency was “inactive”. In the case of `CC(C)(c1ccc(O)cc1)c1ccc(O)cc1`, the “activity change, negative = cytotoxic” value is reported as -0.502% (inactive). For `COc1c(N2C[C@@H]3CCCN[C@@H]3C2)c(F)cc2c(=O)c(C(=O)O)cn(C3CC3)c12`, the “activity change, negative = cytotoxic” value was 2.55% [at 35.3 µM] (inactive). In the case of `CN(C)CCCNCCCN(C)C`, the “activity change, negative = cytotoxic” value is reported as 5.32% (inactive). In the case of `CC(=O)CC(C)(C)C1CCCCC1`, the “activity change, negative = cytotoxic” value is reported as 2.56% (inactive). In the case of `CC1(C)C(O)C(C)(C)C1O` (stereo not given), the “activity change, negative = cytotoxic” value is reported as -0.414% (inactive). In the case of `CC(=O)OCC(=O)[C@@]1(O)CC[C@H]2[C@@H]3CCC4=CC(=O)CC[C@]4(C)[C@H]3C(=O)C[C@@]21C`, the “activity change, negative = cytotoxic” value is reported as -7.53% [at 35.3 µM] (inactive). For `CCC(C)C1CCCCC1=O` (stereo not given), the “activity change, negative = cytotoxic” value was 0.299% (inactive). For `CC(C)(C)NCCNC(C)(C)C`, the “activity change, negative = cytotoxic” value was 1.2% (inactive). For `C=CCS(=O)(=O)O`, the “activity change, negative = cytotoxic” value was 0.609% (inactive).
